# According to the supplement of paper PMC8728848:
# Many of the other results were omitted from the sample, so the strongest signals are more common in it than they were.
# How the values were obtained:
# Assay in all cases: glycan array binding signal (z-score within array); higher = stronger binding
# Details in all cases: glycan notation: IUPAC condensed, linker removed
# [1] = target: Fuc(a1-2)[GalNAc(a1-4)]Gal(b1-4)GlcNAc
# In short: (§1)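 The binding signal is a Z-score computed within each array. Data were drawn from 3228 arrays in the Consortium for Functional Glycomics database, restricted to those with a known protein sequence. Scores were averaged over arrays of the same protein sequence at different concentrations or buffers, and over linkers, and negative values can be taken as non-binding.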
# Gal(a1-4)Gal(b1-4)GlcNAc = target: Gal(a1-4)Gal(b1-4)GlcNAc
# In short: as §1
# [2] = target: Gal(b1-3)GlcNAc(b1-3)Gal(b1-4)Glc
# In short: as §1
# [3] = target: Gal(b1-4)GlcNAc(b1-3)GalNAc
# In short: as §1
# [4] = target: Gal(b1-4)GlcNAc(b1-6)[Gal(b1-3)]GalNAc
# In short: as §1
# Gal3S(b1-4)Glc = target: Gal3S(b1-4)Glc
# In short: as §1
# GalNAc(b1-4)GlcNAc = target: GalNAc(b1-4)GlcNAc
# In short: as §1
# [5] = target: GlcNAc(b1-2)Gal(b1-3)GalNAc
# In short: as §1
# [6] = target: GlcNAc(b1-4)GlcNAc(b1-4)GlcNAc
# In short: as §1
# [7] = target: Neu5Ac(a2-3)Gal(b1-3)[Neu5Ac(a2-3)Gal(b1-4)]GlcNAc
# In short: as §1
# [8] = target: Neu5Ac(a2-6)Gal(b1-4)GlcNAc(b1-3)Gal(b1-4)GlcNAc
# In short: as §1
# [9] = target: Neu5Ac(a2-8)Neu5Ac(a2-3)[GalNAc(b1-4)]Gal(b1-4)Glc
# In short: as §1
# [10] = target: Neu5Gc(a2-3)Gal(b1-3)GlcNAc
# In short: as §1
binder,measurement,setting,value
CGL3 (Coprinopsis cinerea) (protein) MGHHHHHHHHSGFHILRLESTVDLSEPLKDNGIIVFQSDKLDLEPSPNLGPTGIDNTNVNLINAKGDVLLHIGIRRRENAFVFNSIPYGESRGPEERIPLEGTFGDRRDPSITVFDHPDRYQIMIDYKTVYYYKKRLEGRCEKVSYKINEGQTPPFSDVLGVTVLYFANVMPRAN,glycan array binding signal (z-score),[1],-0.216
same,glycan array binding signal (z-score),Gal(a1-4)Gal(b1-4)GlcNAc,-0.049
same,glycan array binding signal (z-score),[2],2.51
same,glycan array binding signal (z-score),[3],-0.201
same,glycan array binding signal (z-score),[4],-0.193
same,glycan array binding signal (z-score),Gal3S(b1-4)Glc,0.022
same,glycan array binding signal (z-score),GalNAc(b1-4)GlcNAc,6.64
same,glycan array binding signal (z-score),[5],-0.197
same,glycan array binding signal (z-score),[6],8.4
same,glycan array binding signal (z-score),[7],-0.222
same,glycan array binding signal (z-score),[8],-0.21
same,glycan array binding signal (z-score),[9],-0.128
same,glycan array binding signal (z-score),[10],-0.191
